Assay results reported in PubChem BioAssay AID463173 (ICCB-Longwood Screening Facility, Harvard Medical School, 2010).
In all, about 52,000 compounds went through this assay and about 1,700 (3.3%) were called active. What follows is part of a selection rich in actives, with near analogues and random picks from the rest. A number with no mark means an inactive call. No stated cut-off is given here; in the data, active means survival mostly below about 52% (no sharp cut-off); inactive means mostly above about 56%.

What follows are molecules tested on Wild type (assay: growth inhibition of S. aureus wild type versus tarO mutant, primary screen, teichoic acid synthesis inhibitors, RN4220, OD600 (AID 463173)). Details: S. aureus RN4220 wild type/DeltatarO growth, OD600, 18 h, stronger effect = lower value, screened at 18.75 µg/mL (by protocol).

| Structure (SMILES) | survival |
| --- | --- |
| COc1ccc(-c2cc(C(F)(F)F)nc(SCC(=O)NCCc3ccccc3)n2)cc1OC | 81% |
| COc1ccc(CCNC(=O)CCSCc2ccccc2Cl)cc1OC | 88% |
| CC1CCN(C(=O)CSc2nc3ccccc3nc2Cc2ccccc2)CC1 | 73% |
| COc1ccccc1NC(=O)c1c(C)cc(C)nc1SCC(=O)Nc1ccc(C)c(C)c1 | 81% |
| CCOc1ccc(-c2cc(C(=O)NCCc3ccccc3)c3c(-c4ccc(C)cc4)[nH]nc3n2)cc1 | 128% |
| CC(C)CN(CC(C)C)CC(O)Cn1cc(/C=C/C(=O)c2ccccc2)c2ccccc21 (stereo not given) | 40% |
| O=C(CCSCc1ccccc1Cl)NCCc1ccccc1 | 74% |
| Cc1ccc(S(=O)(=O)NCCc2nnc3ccc(SCC(=O)Nc4c(C)cc(C)cc4C)nn23)cc1 | 86% |
| CCCC(=O)N(c1ccc2oc3c(c2c1)CCCC3)S(=O)(=O)c1ccc(CC)cc1 | 67% |
| O=C(COC(=O)c1cccc(NC(=O)c2ccc(Br)cc2)c1)c1ccc(Cl)cc1 | 93% |
| CCOC(=O)CNc1cccc(Cl)c1 | 112% |
| O=C(Nc1ccc2c(c1)N(C1CCCC1)C(=O)c1ccccc1S2)c1ccc(F)cc1 | 87% |
| CCN1C(=O)SC(CC(=O)O)C1=O (stereo not given) | 99% |
| O=C(c1ccccc1)N1CCc2cc(CNS(=O)(=O)c3ccc(Cl)s3)ccc21 | 66% |
| CN(Cc1ccccc1)C(=O)CSc1c2c(nc3ccc(Cl)cc13)CCCC2 | 0% (active) |
| O=C(Nc1ccc(C(F)(F)F)cc1)C(Cc1ccccc1)n1cccc1 (stereo not given) | -2% (active) |
| COc1cccc(N2CC(NC(=O)c3ccco3)CC2=O)c1 (stereo not given) | 10% (active) |
| CCCCn1c(C)nc2ccccc21 | 99% |
| COCCN1C(=O)c2[nH]nc(-c3ccccc3O)c2C1c1ccc(Cl)c(Cl)c1 (stereo not given) | 3% (active) |
| O=C(Nc1cc(C(F)(F)F)ccc1Cl)c1cnn(-c2ccccc2)c1-n1cccc1 | -3% (active) |
| O=C(NCc1ccc(F)cc1)c1ccc2c(Cl)c3c(nc2c1)CCCC3 | 62% |
| CCn1nnc2cc(C(=O)Nc3cccc(Cl)c3)ccc21 | 87% |
| CC(C)(C)c1ccc(OCCCC(=O)N2CCOCC2)cc1 | 102% |

| Structure (SMILES) | survival |
| --- | --- |
| CC(C)CC(NC(=O)C1CCCCC1)C(=O)Nc1cccc(C(F)(F)F)c1 (stereo not given) | 64% |
| Cc1ccc(N2C(=O)CS(=O)(=O)C23C(=O)N(Cc2cccc(F)c2)c2ccccc23)cc1Cl (stereo not given) | 75% |
| Cc1ccc2nc(Nc3ccc(Br)cc3)nc(-c3ccccc3)c2c1 | 56% |
| COc1ccc(-c2c3c(=O)n(C)c(=O)n(C)c3c3n2-c2ccccc2NC3c2ccc(O)cc2O)cc1 (stereo not given) | -8% (active) |
| COc1ccc(-c2cn3c(n2)sc2cc(C(=O)NC4CCCc5ccccc54)ccc23)cc1 (stereo not given) | 78% |
| CCc1ccc(Cn2c(CNS(=O)(=O)c3ccc([N+](=O)[O-])cc3)nc3cccnc32)cc1 | 0% (active) |
| COc1ccccc1CNc1nccn(-c2ccc(F)cc2)c1=O | 76% |
| Cc1cn(C)c(CC(=O)N2CCN(c3ccc(F)cc3)CC2)c1C(=O)O | 133% |
| COC(=O)c1c(-c2cccs2)csc1NC(=O)c1cc(OC)c(OC)c(OC)c1 | 76% |
| NCc1ccc2[nH]c(=O)[nH]c2c1 | 104% |
| CN(Cc1ccccc1)C(=O)COc1ccc(S(=O)(=O)N2CCCC2)cc1 | 121% |
| COc1ccc(-c2cn3c(n2)sc2cc(C(=O)NCCCN4CCCCCC4)ccc23)cc1 | 66% |
| CCC(=O)Nc1ccc(CC)cc1-c1nc2ccccc2n(CC(=O)c2ccc(OC)cc2)c1=O | 74% |
| Cc1cccc(NC(=O)c2c(NC(=O)c3ccco3)sc3c2CCC(C)C3)c1 (stereo not given) | 73% |
| CCOc1ccc(NC(=O)CSc2ncc3c(n2)-c2ccccc2N(C)S3(=O)=O)cc1 | 78% |
| CSc1cccc(NC(=O)C2CCN(S(=O)(=O)c3ccc4[nH]c(=O)ccc4c3)CC2)c1 | 101% |
| Cc1cc(Sc2ccc(Cl)cc2)nc2ccccc12 | 50% |
| CCN1c2ccccc2-c2nc(SCC(=O)NCc3ccc(C)cc3)ncc2S1(=O)=O | 79% |
| CC(=O)c1ccc(NS(=O)(=O)c2cnc(N)nc2)cc1 | 1% (active) |
| CCOc1ccc(-c2cn3c(n2)sc2cc(C(=O)NCCCN(CC)CC)ccc23)cc1 | 2% (active) |
| COC(=O)c1ccc(CSc2nc3c([nH]c4ccccc43)c(=O)n2-c2ccc(Cl)cc2)o1 | 121% |
| CCCOc1ccc(OC(=O)c2sc3ncn(Cc4cccc(F)c4)c(=O)c3c2C)cc1 | 56% |
| O=S(=O)(NCc1nc2cccnc2n1Cc1ccc(F)cc1)c1ccc(Cl)s1 | -6% (active) |

| Structure (SMILES) | survival |
| --- | --- |
| CCc1ccc(-n2c(=O)c3cccnc3n2CC(=O)Nc2cc(OC)ccc2OC)cc1 | 74% |
| COc1ccc(-c2nsc(NC(=O)C(C)Oc3ccc(Cl)c(C)c3)n2)cc1 (stereo not given) | 67% |
| CCN1CCN(c2cc(C)c3cc(NC(=O)c4cc(OC)c(OC)c(OC)c4)ccc3n2)CC1 | 73% |
| Cc1ccc(CNC(=O)C(=O)Nc2c3c(nn2-c2ccccc2)CSC3)cc1 | 82% |
| CCc1ccccc1NC(=O)CN1C(=O)C2CCCN2c2ccc(S(=O)(=O)N(CC)CC)cc21 (stereo not given) | 81% |
| COC(=O)c1cc2c(ccn2-c2ccc(F)cc2)n1Cc1ccccc1 | 88% |
| COc1ccc(S(=O)(=O)NCCc2csc(-c3ccc(F)cc3)n2)cc1F | 81% |
| Cc1ccc2c(CNCCc3ccco3)c(C(=O)O)n(Cc3ccc(F)cc3)c2c1 | 66% |
| O=C(Nc1ccc(F)cc1F)c1cccc2c1C(=O)N(C1CCCCC1)C2 | 94% |
| COc1ccc(NC(=O)c2sc3nc(C)c(C(=O)Nc4ccc(Cl)cc4)c(-c4ccc(Br)cc4)c3c2N)cc1 | 75% |
| COc1ccc(Cn2c(SCc3ccc(C(=O)NCc4ccc(C)cc4)cc3)nc3cccnc32)cc1 | 85% |
| CCOc1ccccc1NC(=O)CN(c1cc(C)cc(C)c1)S(=O)(=O)c1c(C)nn(C)c1C | 69% |
| O=C1CC(=O)SC(c2ccccc2)=N1 | 105% |
| Cc1cccc(C)c1Nc1c(-c2ccsc2)nc2cccc(C)n12 | 32% |
| CCOc1ccc(-n2cc(-c3ccccc3)c3c(NCCc4ccccc4)ncnc32)cc1 | 74% |
| CSc1ccc(CCNC(=O)c2cnn(-c3ccccc3)c2-n2cccc2)cc1 | 9% (active) |
| Cc1oc(-c2ccc(Cl)cc2)nc1CN1CCCC(C(=O)NCc2ccc(Cl)cc2)C1 (stereo not given) | 85% |
| Cn1c(=O)oc2cc(S(=O)(=O)CCC(=O)NCc3ccc(Cl)cc3)ccc21 | 74% |
| CN(C)c1ccc(C(CNS(=O)(=O)c2ccc(F)cc2)N2CCc3ccccc32)cc1 (stereo not given) | 0% (active) |
| COc1ccc(Nc2nc(-c3ccc(C)cc3)nc3ccccc23)c(OC)c1 | 70% |
| CCOc1ccccc1NC(=O)N1CCc2c(sc3c2CCCC3)C1c1ccccc1 (stereo not given) | 75% |
| Cc1ccc(-c2c(C(=O)N(C)Cc3ccccc3)oc(=O)c3ccccc23)cc1 | 11% (active) |
| CCCNC(=O)c1c(NC(=O)c2ccccc2)sc2c1CCC(C(C)(C)C)C2 (stereo not given) | 2% (active) |

| Structure (SMILES) | survival |
| --- | --- |
| CC1CCc2nc3ncn(Cc4ccc(Cl)cc4)c(=O)c3cc2C1 (stereo not given) | 80% |
| Cc1cncn1CCc1nc2c3ccccc3nc(SCC(=O)Nc3cccc(Cl)c3)n2n1 | 80% |
| Cc1ccc(NC(=O)c2sc3ccccc3c2Cl)cc1 | 76% |
| COc1cccc(-c2nc(CS(=O)(=O)CC(=O)N3CCN(c4ccccc4)CC3)c(C)o2)c1 | 94% |
| Cc1ccc(CNS(=O)(=O)c2cc3c(cc2Cl)NC(=O)CO3)o1 | 124% |
| CCOc1ccc2[nH]c(=O)c(-c3nc4cccc(C)n4c3NCc3ccco3)cc2c1 | 108% |
| O=c1c2cc3c(cc2nc2sc(Nc4ccc(F)c(Cl)c4)nn12)OCO3 | 138% |
| Cc1ccc(N(CC(=O)Nc2ccc(Br)c(C)c2)S(=O)(=O)c2cccs2)cc1 | 82% |
| COc1ccc(NS(=O)(=O)c2ccc3c(c2)n(C)c(=O)c(=O)n3C)cc1Cl | 77% |
| CN(C)c1ccc(NC(=O)CSc2nc3ccsc3c(=O)n2CCCCCC(=O)O)cc1 | 70% |
| COC(=O)c1c(NC(=O)CCCOc2cccc(C)c2)sc2c1CCC(C)C2 (stereo not given) | 4% (active) |
| Cc1ccc(C)c(N2CCN(C(=O)c3ccc(NC(=O)c4nsc5ccccc45)cc3)CC2)c1 | 63% |
| Cn1cc(-c2cc3n(n2)CCC(=O)N3CCCC(=O)Nc2ccccc2Cl)c2ccccc21 | -6% (active) |
| CCCN(CCC)C(=O)Cn1c(=O)n(Cc2ccc(C(=O)NCCc3ccc(Cl)cc3)cc2)c(=O)c2ccccc21 | 113% |
| CCn1c(C(=O)NCc2ccccc2Br)cc2oc3ccccc3c21 | 36% |
| CC(CN1CCCC1)OC(=O)c1ccc(F)cc1 (stereo not given) | 109% |
| Cc1ccccc1NC(=O)CC1COc2ccccc2O1 (stereo not given) | 111% |
| CCCN(C(=O)CCc1nc(-c2ccccc2F)no1)c1ccc(CC)cc1 | -2% (active) |
| CCCCN(C)C(=O)CSc1c2c(nc3ccc(Cl)cc13)CCCC2 | -2% (active) |
| COc1ccc(-c2nc3ccccc3n3c(-c4cccc(C)c4)c4c(=O)n(C)c(=O)n(C)c4c23)cc1OC | 77% |
| Cc1ccc(C)c(Cn2c(=O)n(-c3ccc(Cl)cc3)c(=O)c3c(C)c(C)sc32)c1 | 73% |
